Legend:
[1] = biological target: Serine/threonine-protein kinase MRCK alpha (Homo sapiens) (UniProt Q5VT25); settings: at 0.1 µM
[2] = biological target: Serine/threonine-protein kinase MRCK alpha (Homo sapiens) (UniProt Q5VT25); settings: at 1 µM
[3] = biological target: Serine/threonine-protein kinase MRCK beta (Homo sapiens) (UniProt Q9Y5S2); settings: at 0.1 µM
[4] = biological target: Serine/threonine-protein kinase MRCK beta (Homo sapiens) (UniProt Q9Y5S2); settings: at 1 µM
[5] = biological target: Ribosomal protein S6 kinase alpha-5 (Homo sapiens) (UniProt O75582); settings: at 0.1 µM
[6] = biological target: Ribosomal protein S6 kinase alpha-5 (Homo sapiens) (UniProt O75582); settings: at 1 µM
[7] = biological target: Ribosomal protein S6 kinase alpha-4 (Homo sapiens) (UniProt O75676); settings: at 0.1 µM
[8] = biological target: Ribosomal protein S6 kinase alpha-4 (Homo sapiens) (UniProt O75676); settings: at 1 µM
[9] = biological target: Ribosomal protein S6 kinase beta-1 (Homo sapiens) (UniProt P23443); settings: at 0.1 µM
[10] = biological target: Ribosomal protein S6 kinase beta-1 (Homo sapiens) (UniProt P23443); settings: at 1 µM
[11] = biological target: T1, 3-phosphoinositide-dependent protein kinase 1 (Homo sapiens) (UniProt O15530); settings: at 0.1 µM;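 also: values are mean inhibition of PDK1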
T1 sequence (whole entry): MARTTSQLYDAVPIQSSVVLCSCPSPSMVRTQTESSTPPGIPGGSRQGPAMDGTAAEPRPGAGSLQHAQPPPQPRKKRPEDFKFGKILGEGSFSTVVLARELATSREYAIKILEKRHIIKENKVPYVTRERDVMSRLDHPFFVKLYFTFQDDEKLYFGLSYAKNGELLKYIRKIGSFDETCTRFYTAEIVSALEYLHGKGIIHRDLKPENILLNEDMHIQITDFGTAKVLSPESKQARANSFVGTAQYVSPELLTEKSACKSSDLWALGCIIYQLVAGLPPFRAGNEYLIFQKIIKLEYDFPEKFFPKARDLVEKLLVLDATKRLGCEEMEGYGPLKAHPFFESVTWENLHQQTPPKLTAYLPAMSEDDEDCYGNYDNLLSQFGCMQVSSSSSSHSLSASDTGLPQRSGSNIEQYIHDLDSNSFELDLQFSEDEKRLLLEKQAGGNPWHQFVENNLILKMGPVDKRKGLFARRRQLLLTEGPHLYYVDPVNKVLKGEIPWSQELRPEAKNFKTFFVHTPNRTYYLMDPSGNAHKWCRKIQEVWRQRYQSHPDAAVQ

[12] = biological target: cAMP-dependent protein kinase catalytic subunit alpha (Homo sapiens) (UniProt P17612); settings: at 0.1 µM
[13] = biological target: cAMP-dependent protein kinase catalytic subunit alpha (Homo sapiens) (UniProt P17612); settings: at 1 µM
[14] = biological target: Protein kinase C alpha type (Homo sapiens) (UniProt P17252); settings: at 0.1 µM
[15] = biological target: Protein kinase C alpha type (Homo sapiens) (UniProt P17252); settings: at 1 µM
[16] = biological target: Protein kinase C beta type (Homo sapiens) (UniProt P05771); settings: at 0.1 µM
[17] = biological target: Protein kinase C beta type (Homo sapiens) (UniProt P05771); settings: at 1 µM
[18] = biological target: Protein kinase C eta type (Homo sapiens) (UniProt P24723); settings: at 0.1 µM
[19] = biological target: Protein kinase C eta type (Homo sapiens) (UniProt P24723); settings: at 1 µM
[20] = biological target: Protein kinase C gamma type (Homo sapiens) (UniProt P05129); settings: at 0.1 µM;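 also: values are mean percent inhibition of PKC gamma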

Sequence of Protein kinase C eta type (Homo sapiens) (P24723 whole entry): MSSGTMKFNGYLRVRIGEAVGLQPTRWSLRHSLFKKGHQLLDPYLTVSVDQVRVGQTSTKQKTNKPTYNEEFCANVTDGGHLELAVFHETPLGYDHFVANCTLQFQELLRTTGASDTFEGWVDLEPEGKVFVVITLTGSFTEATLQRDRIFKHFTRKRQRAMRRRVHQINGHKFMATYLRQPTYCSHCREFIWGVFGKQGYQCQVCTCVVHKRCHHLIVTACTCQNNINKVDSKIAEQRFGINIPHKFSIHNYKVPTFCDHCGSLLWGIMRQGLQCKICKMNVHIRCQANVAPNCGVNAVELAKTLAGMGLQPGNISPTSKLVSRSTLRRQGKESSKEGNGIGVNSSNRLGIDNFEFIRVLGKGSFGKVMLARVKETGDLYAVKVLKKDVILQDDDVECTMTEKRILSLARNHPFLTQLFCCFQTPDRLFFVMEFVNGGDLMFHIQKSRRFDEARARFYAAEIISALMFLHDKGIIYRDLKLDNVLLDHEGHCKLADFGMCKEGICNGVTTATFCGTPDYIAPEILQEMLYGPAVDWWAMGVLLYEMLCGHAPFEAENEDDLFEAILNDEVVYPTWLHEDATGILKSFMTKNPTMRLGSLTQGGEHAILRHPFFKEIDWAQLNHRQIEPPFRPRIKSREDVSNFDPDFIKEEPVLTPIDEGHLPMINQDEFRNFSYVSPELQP
Sequence of Ribosomal protein S6 kinase alpha-4 (Homo sapiens) (O75676 whole entry, looked up): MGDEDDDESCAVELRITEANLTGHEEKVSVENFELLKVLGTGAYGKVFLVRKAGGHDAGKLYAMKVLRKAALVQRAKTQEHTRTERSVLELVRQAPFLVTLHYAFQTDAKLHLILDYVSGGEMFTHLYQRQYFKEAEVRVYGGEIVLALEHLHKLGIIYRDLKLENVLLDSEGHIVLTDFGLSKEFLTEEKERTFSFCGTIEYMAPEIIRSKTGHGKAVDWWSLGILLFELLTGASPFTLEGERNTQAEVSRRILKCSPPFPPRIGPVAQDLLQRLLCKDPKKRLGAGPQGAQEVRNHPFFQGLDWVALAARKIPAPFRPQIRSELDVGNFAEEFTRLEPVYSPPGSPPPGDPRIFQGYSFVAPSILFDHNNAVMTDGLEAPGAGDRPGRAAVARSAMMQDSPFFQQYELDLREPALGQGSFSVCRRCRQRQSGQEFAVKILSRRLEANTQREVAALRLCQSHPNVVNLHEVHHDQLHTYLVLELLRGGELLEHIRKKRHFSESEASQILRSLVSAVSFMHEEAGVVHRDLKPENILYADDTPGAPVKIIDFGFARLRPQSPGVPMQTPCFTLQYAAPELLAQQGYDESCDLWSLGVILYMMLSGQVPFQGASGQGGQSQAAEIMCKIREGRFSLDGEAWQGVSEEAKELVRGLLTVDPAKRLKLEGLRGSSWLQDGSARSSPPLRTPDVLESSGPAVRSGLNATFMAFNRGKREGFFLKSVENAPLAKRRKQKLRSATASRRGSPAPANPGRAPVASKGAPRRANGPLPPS
Sequence of Protein kinase C beta type (Homo sapiens) (P05771 2-671 limits assumed): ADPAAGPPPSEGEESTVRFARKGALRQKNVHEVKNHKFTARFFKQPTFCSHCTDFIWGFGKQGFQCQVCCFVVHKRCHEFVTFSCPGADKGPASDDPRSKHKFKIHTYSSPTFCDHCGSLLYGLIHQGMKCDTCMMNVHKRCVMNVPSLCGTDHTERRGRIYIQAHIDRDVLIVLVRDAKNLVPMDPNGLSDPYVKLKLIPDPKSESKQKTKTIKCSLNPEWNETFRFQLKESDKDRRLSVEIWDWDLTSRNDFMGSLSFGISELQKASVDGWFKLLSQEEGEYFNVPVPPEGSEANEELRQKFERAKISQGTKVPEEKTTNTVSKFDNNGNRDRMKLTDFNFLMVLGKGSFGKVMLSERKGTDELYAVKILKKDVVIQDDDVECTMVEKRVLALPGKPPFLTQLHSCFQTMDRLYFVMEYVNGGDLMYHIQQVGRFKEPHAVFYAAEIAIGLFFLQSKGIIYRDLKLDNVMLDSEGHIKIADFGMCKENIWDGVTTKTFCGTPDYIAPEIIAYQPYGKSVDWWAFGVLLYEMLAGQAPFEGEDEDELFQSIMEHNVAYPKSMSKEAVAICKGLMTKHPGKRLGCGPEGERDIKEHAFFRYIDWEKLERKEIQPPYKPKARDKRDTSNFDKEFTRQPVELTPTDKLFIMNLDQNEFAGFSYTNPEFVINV
Sequence of Serine/threonine-protein kinase MRCK beta (Homo sapiens) (Q9Y5S2 whole entry): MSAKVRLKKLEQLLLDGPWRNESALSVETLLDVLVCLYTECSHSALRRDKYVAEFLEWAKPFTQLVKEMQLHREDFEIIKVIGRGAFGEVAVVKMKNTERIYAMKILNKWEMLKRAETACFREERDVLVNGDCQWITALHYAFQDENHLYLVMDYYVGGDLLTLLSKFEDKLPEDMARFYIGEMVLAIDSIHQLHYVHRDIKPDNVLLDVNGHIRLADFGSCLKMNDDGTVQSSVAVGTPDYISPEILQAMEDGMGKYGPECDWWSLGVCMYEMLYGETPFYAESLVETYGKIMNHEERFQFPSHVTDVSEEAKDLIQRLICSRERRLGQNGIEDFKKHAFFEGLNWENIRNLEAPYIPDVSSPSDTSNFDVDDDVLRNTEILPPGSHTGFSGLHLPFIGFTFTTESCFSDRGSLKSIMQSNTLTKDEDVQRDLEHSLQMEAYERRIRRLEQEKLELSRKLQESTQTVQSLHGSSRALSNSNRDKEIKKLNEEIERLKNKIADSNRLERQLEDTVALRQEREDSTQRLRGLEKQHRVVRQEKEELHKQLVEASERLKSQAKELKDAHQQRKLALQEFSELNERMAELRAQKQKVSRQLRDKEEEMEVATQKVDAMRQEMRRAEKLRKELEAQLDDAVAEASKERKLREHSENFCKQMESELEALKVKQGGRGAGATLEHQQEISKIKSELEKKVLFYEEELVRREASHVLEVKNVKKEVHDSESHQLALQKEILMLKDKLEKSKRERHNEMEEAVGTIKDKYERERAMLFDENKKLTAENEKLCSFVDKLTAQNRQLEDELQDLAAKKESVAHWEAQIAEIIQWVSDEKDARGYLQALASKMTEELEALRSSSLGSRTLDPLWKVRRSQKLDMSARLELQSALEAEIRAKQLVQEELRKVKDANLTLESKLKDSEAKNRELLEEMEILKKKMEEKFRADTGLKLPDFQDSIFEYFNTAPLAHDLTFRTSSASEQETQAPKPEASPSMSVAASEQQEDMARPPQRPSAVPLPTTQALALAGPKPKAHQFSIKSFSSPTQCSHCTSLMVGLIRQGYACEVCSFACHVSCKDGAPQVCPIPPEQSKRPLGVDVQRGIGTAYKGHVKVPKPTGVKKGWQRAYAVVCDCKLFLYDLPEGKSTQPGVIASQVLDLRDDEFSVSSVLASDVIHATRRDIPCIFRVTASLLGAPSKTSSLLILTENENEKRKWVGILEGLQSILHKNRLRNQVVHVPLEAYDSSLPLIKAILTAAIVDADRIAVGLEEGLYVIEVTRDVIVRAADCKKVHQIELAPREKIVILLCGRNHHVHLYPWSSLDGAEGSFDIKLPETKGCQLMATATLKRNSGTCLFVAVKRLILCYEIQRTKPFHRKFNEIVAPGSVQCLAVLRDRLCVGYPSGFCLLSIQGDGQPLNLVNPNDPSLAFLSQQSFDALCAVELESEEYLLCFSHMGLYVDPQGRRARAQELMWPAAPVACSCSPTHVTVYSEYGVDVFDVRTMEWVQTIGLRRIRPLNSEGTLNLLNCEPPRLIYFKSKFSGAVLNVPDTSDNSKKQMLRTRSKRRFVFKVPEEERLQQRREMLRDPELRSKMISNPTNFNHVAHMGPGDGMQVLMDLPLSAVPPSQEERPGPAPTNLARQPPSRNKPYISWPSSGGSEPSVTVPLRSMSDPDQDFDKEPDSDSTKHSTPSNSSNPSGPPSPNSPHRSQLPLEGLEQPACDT
Sequence of Ribosomal protein S6 kinase beta-1 (Homo sapiens) (P23443 whole entry, looked up): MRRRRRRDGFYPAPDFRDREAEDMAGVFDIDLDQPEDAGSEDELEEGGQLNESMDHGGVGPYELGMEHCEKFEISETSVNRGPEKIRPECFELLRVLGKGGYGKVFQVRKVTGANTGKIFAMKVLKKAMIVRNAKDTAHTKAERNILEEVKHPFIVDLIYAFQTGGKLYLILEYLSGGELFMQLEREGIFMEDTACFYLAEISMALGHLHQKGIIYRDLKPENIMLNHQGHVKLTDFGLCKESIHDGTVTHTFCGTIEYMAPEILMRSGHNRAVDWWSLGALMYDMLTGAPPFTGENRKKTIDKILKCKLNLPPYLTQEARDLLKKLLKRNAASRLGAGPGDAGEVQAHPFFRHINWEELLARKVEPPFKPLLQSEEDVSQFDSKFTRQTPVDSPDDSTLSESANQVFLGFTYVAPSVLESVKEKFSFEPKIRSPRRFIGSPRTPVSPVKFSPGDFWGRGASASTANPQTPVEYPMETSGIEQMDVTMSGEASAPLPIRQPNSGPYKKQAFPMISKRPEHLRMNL

Structure (SMILES) | inhibition [1] [%] | inhibition [2] [%] | inhibition [3] [%] | inhibition [4] [%] | inhibition [5] [%] | inhibition [6] [%] | inhibition [7] [%] | inhibition [8] [%] | inhibition [9] [%] | inhibition [10] [%] | inhibition [11] [%] | inhibition [12] [%] | inhibition [13] [%] | inhibition [14] [%] | inhibition [15] [%] | inhibition [16] [%] | inhibition [17] [%] | inhibition [18] [%] | inhibition [19] [%] | inhibition [20] [%]
COC(=O)Nc1nc2ccc(Oc3ccc(NC(=O)Nc4cccc(Cl)c4)cc3)cc2[nH]1 | -2.43 | -0.92 | -0.72 | -1.4 | 0.39 | -1.18 | 0.82 | -0.55 | 0.63 | 0.82 | -0.86 | 2.12 | 0.79 | 0.15 | -0.86 | -1.37 | -5.17 | 0.84 | -0.24 | 0.84
O=S(=O)(CCNCc1ccc(-c2ccc3ncnc(Nc4ccc(OCc5cccc(F)c5)c(Cl)c4)c3c2)o1)c1ccccc1 | -4.06 | 0.31 | 0.71 | -0.02 | 4.86 | 4.66 | 3.43 | 3.05 | 1.88 | 2.98 | 0.78 | 2.48 | 6.82 | 1.39 | 2.12 | 0.95 | 2.13 | 4.07 | 3.1 | 1.93
COC(=O)c1sc(-n2cnc3cc(OC)c(OC)cc32)cc1OCc1ccccc1C(F)(F)F | -0.56 | -2.93 | -0.49 | -0.87 | 3.01 | 1.81 | 0.54 | 3.06 | 2.41 | 7.02 | 1.42 | 1.59 | 0.74 | 0.62 | 1.49 | -0.94 | 0.17 | 2.15 | 0.99 | 3.39
COc1cc2ncn(-c3cc(OCc4ccccc4C(F)(F)F)c(C(=O)N(C)C)s3)c2cc1OC | 0.01 | 0.75 | -1.11 | 1.24 | -0.57 | -0.4 | 0.13 | 0.89 | -0.55 | -1.48 | 1.17 | 0.88 | 0.93 | -0.03 | 0.21 | 0.35 | -0.32 | 1.66 | 0.73 | -1.33
Cc1cccc(Nc2ncc(-c3ccccc3)o2)c1 | 7.36 | 8.12 | 0.54 | 4.56 | 2.55 | 6.07 | 1.23 | 8.07 | 1.43 | 3.89 | 1.5 | 12.6 | 13.8 | 0.24 | 3.41 | 3.52 | 5.79 | 2.87 | 0.87 | 3.99
COc1ccc(-c2nn3ncccc3c2-c2ccnc(Nc3ccc4c(c3)OCCO4)n2)cc1 | -0.27 | -2.49 | 0.2 | 0 | 0.41 | -0.38 | 1.07 | -0.23 | 0.77 | -0.95 | -0.83 | 0.73 | 2.32 | -1.17 | 0.51 | -1.85 | 3.69 | 1.65 | 2.32 | 0.61
CCn1c(-c2nonc2N)nc2ccccc21 | 1.63 | 10.9 | 1.39 | 10.9 | 23.3 | 62.5 | 7.88 | 40.4 | 22.1 | 70.5 | 2.81 | 3.16 | 18.5 | 0.44 | 5.52 | 12.7 | 46.5 | 20.8 | 67.6 | 3.92
CS(=O)(=O)CCNCc1coc(-c2ccc3ncnc(Nc4ccc(OCc5ccccc5)cc4)c3c2)c1 | 2.17 | 0.57 | 0.72 | 1.14 | 1.49 | 1.55 | 2.52 | 3.49 | 0.79 | 3.34 | 6.29 | 1.59 | 2.39 | 0.46 | 1.78 | 0.47 | -1 | 4.58 | 3.63 | -2.12
N#Cc1c(NC(=O)c2ccc(F)cc2)sc2c1CCCC2 | 0.16 | -0.05 | -0.27 | 1.57 | 1.16 | 2.08 | 0.1 | 2.25 | -0.29 | 0.86 | 0.85 | 1.5 | 2.64 | 0.43 | -0.26 | -1.4 | 2.12 | 3.5 | 2.09 | 0.54
c1cc(-c2cnn3nc(N4CCOCC4)ccc23)nc(NC2CC2)n1 | 0.21 | -0.69 | 0.92 | 0.61 | 3.83 | 3.75 | 0.89 | 6.24 | 1.29 | 3.7 | 4.31 | 1.21 | 1.42 | 1.17 | 6.27 | -0.45 | -0.77 | 2.39 | 2.99 | 6.1
COc1cc(Nc2nccc(Nc3ccc4c(C)n[nH]c4c3)n2)cc(OC)c1OC | 1.61 | -0.15 | 1.88 | 1.78 | 3.58 | 2.96 | 1.54 | 2.58 | 0.65 | 1.09 | 2.76 | 2.38 | 14 | 1.29 | 10.2 | 1.4 | 1.99 | 3.09 | -1.03 | 3.2
c1ccc(COc2ccc(Nc3ncnc4ccc(-c5ccco5)cc34)cc2)cc1 | -3.21 | -2.24 | 0.9 | -0.9 | 0.07 | -1.17 | 2.09 | 1.67 | 0.5 | 0.07 | 0.07 | 1.25 | 1.55 | -0.04 | 0.05 | -0.86 | -0.3 | 0.37 | 0.45 | 0.73
CCn1c(-c2nonc2N)nc2c(C#CC(C)(C)O)nc(OC[C@H](N)c3ccccc3)cc21 | 11.8 | 36.3 | 3.04 | 26.6 | 3.37 | 17.7 | 3.75 | 20.5 | 4.66 | 33.1 | 0.94 | 81.3 | 82.5 | 3.82 | 32.3 | 32.7 | 67.3 | 97.9 | 97.1 | 8.83
COc1cc(N2CCN(C(C)C)CC2)ccc1Nc1nc(Nc2ccc(F)cc2C(N)=O)c2cc[nH]c2n1 | 9.71 | 20 | 1.18 | 16.4 | 1.85 | 6.61 | 1.8 | 7.26 | 1.81 | 5.41 | -1.21 | 7.85 | 7.44 | 0.54 | 6.72 | 1.83 | 4.58 | 1.05 | 3.09 | 3.65

From ChEMBL document CHEMBL1961873, “Compounds: GSK PKIS; Assays: Nanosyn kinase panel” (2012)
